TCR act – Activators of T cell receptors: qHTS campaign; AID 504894, 2011; primary human leukocytes, anti-CD3, IL-2 HTRF, 48 h; 330,000 tested, under 10 active; Potency, µM (doses to about 9.22 µM), without a hit: at the top dose activation of IL-2 secretion, hits mostly activators; also: % of control where 0% means no effect
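Activity was scored as IL-2 release from primary human leukocytes given only a TCR signal (a-CD3 beads) plus compound for 48 hr. Detection used a two-antibody HTRF format read at 665nm.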
pAkt inh – HTS Assay for Inhibitors of Akt Phophorylation: Primary Screen. Neuro2A IGF-stimulated pAkt S473 HTRF, 20 min; active compounds read low. activity change, % for hits at 50 µM. actives 0.32% (n = 360,000); in the data active = activity change below about -80%; inconclusive = mostly about -51% to -80%; also: % is scaled to controls: 0 for no effect and ±100 for the full control effect
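Neuro2A cells (4,500/well, DMEM with 0.5% FBS) were treated with compound at a single 50 µM final concentration, stimulated with 6 nM IGF for 20 min at 37 °C, and lysed. Phospho-Akt Ser473 was read by HTRF as 665/615 ratio ×10^4.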
PINK1 modulator – A Quantitative High throughput Screen to Identify Chemical Modulators of PINK1 Expression. PINK1 immunofluorescence, high-content cytometry, 24 h. Potency, µM (doses to about 76.6 µM), for inactives: at the top dose activation (PINK1 increase), usual class: activators. actives 0.2% (n = 410,000). AID 624263, 2012; active = well fitted activation curve with a large enough effect; inconclusive = small, poorly fitted or top-dose-only effect; cell line not stated here; also: potency is read from the fitted curve at half-maximal effect; % of control where 0% means no effect; nearly all actives have a fitted effect of over 65% in size
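Compound titrations (5 concentrations, 24 h) on a stable cell line; DMSO and CCCP controls. Endpoint: fixed-cell PINK1 immunofluorescence with mitochondrial, cell and nuclear markers, scanned by microplate cytometer.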
BRCA1 expr up – qHTS Assay to Identify Small Molecule Activators of BRCA1 Expression; MCF7-BRCA1-FFLuc reporter, luminescence, 48 h; response scale: scaled: vehicle 0%, 10 µM genistein 100%; Potency, µM (series often up to 46.1 µM), for the others: at the highest dose activation, actives largely listed as activators; actives 1.1% (n = 380,000); AID 624202, 2012; also: potency is read from the fitted curve at half-maximal effect; nearly all actives have a fitted effect of over 80% in size
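48 h compound treatment of MCF7-BRCA1-FFLuc cells (phenol-red free MEM, 37 °C), then 15 min with luciferase substrate and luminescence imaging.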
* = called active by the depositor; [ ] = another dose, or the depositor's remark. In the library only some 1.5% were active in any assay of this set; here they are far more common. Unless noted, calls follow the shape of the dose curve; as a rule, active = well fitted curve in the direction sought with a large enough effect; inconclusive = small, poorly fitted or top-dose-only effect, or another doubt; inactive = no such curve, though single readings can be large; an effect the other way counts as inactive or inconclusive.

COc1ccccc1-c1nc2cc(C(=O)NC[C@H]3CCc4ccccc4O3)cc(NC(C)=O)c2n1C was read as PINK1 modulator 1%.
Screening COc1cc(/C=N/Nc2ccc(C(F)(F)F)cn2)cc(OC)c1O returned TCR act -9%, pAkt inh inactive, PINK1 modulator -1% and BRCA1 expr up -27%.
For CCCCCc1nnc(NC(=O)C2COc3ccccc3O2)s1 (centres undefined) the results were TCR act -2%, pAkt inh inactive, PINK1 modulator 0% and BRCA1 expr up 15%.
Screening COc1cc(/C=C2\SC(=S)N(Nc3ncc(C(F)(F)F)cc3Cl)C2=O)ccc1O returned TCR act -1%, pAkt inh inactive, PINK1 modulator 3% and BRCA1 expr up -6%.
For c1ccc(CSc2nnc(NC3CCCCC3)s2)cc1 the results were pAkt inh inactive, PINK1 modulator 1% and BRCA1 expr up 3.5µM*.
`O=C(NCCCc1ccccc1)c1ccccc1` gave TCR act -2%, pAkt inh inactive, PINK1 modulator 0% and BRCA1 expr up 10µM*.
Screening Cc1ccc(Cl)cc1NC(=O)Cn1c(=O)n(CCC(=O)NCc2ccc3c(c2)OCO3)c(=O)c2sccc21 returned PINK1 modulator 2%.
For O=C1c2ccccc2S(=O)(=O)N1CC1CC(c2ccc(Cl)cc2)=NO1 (centres undefined) the results were TCR act 2%[46.1 µM], pAkt inh inactive, PINK1 modulator 20% and BRCA1 expr up 3.2µM*.
Screening Cc1ccc(Sc2c(CO)c(-c3ccccc3)nn2C)cc1 returned TCR act 9%, pAkt inh inactive, PINK1 modulator 1% and BRCA1 expr up -70%.
Screening O=C(NCc1nnc2n1CCN(Cc1ccccc1C(F)(F)F)CC2)c1ccncc1 returned PINK1 modulator 0%.
COc1ccccc1CNC(=O)CSCc1cnn(-c2ccccc2)c1-n1cccc1 was read as TCR act 3%, pAkt inh inactive, PINK1 modulator -1% and BRCA1 expr up -14%.
For COCCn1c(=O)c(-c2cc(F)cc(F)c2)nc2cnc(OC)nc21 the results were PINK1 modulator -1%.
`O=C(Nc1ccc(F)cc1)Nc1ccc2c(c1)OCO2` gave TCR act 1%, pAkt inh inactive, PINK1 modulator 0% and BRCA1 expr up inconclusive.
Screening O=C(Nc1nnc(Cc2ccccc2)s1)c1cccs1 returned TCR act -12%, pAkt inh -82%*, PINK1 modulator 4% and BRCA1 expr up inconclusive.
CCc1ccc(-c2nc(SCC(=O)NCC3CCCO3)c(-c3ccc(C)cc3)[nH]2)cc1 (centres undefined) was read as PINK1 modulator 1%.
Cc1cc(C)nc(SCC(=O)Nc2ccc3c(c2)OCO3)n1 was read as TCR act 2%, pAkt inh inactive, PINK1 modulator 1% and BRCA1 expr up -15%.
Screening Cn1nnc2cc(C(=O)Nc3ccc(Cl)cc3)ccc21 returned TCR act 2%, pAkt inh inactive, PINK1 modulator 4% and BRCA1 expr up 26%.
`Cc1cccc2nc(CNC(=O)CN3Cc4cc(Cl)ccc4OC(C)C3)cn12` (centres undefined) gave PINK1 modulator 0%.
For CN1CCN(c2ccc(NC(=O)c3ccc4ccccc4c3)cc2)CC1 the results were TCR act -1%, pAkt inh inactive, PINK1 modulator 3% and BRCA1 expr up 0%.
For O=C(NCc1ccccn1)c1ccc(N2CCCC2=O)cc1 the results were TCR act -8%, pAkt inh inactive, PINK1 modulator 0% and BRCA1 expr up 13µM*.
CNC(=O)c1ccc(-c2nc(-c3ccccc3)cs2)cc1 was read as TCR act 0%, pAkt inh inactive, PINK1 modulator 1% and BRCA1 expr up 2.5µM*.
`CCc1nnc(NC(=O)c2ccc(OC)cc2)s1` gave TCR act -3%, pAkt inh inactive, PINK1 modulator 1% and BRCA1 expr up 7.1µM*.
For Cc1ccc(N/N=C/c2ccc3c(c2)OCCO3)cc1Cl the results were TCR act -1%[46.1 µM], pAkt inh inactive, PINK1 modulator 15% and BRCA1 expr up 3.2µM*.
For COCc1nnc(NC(=O)c2ccco2)s1 the results were pAkt inh inactive, PINK1 modulator -2% and BRCA1 expr up 7%.
COC(=O)Cn1c(=NC(=O)c2cccc(OC)c2)sc2cc(OC)ccc21 was read as TCR act -1%[46.1 µM], pAkt inh inactive, PINK1 modulator 6% and BRCA1 expr up 10µM*.
Screening COC(=O)c1c(-c2ccc(S(C)(=O)=O)cc2)sc2cc(OC)ccc12 returned TCR act 0%, pAkt inh inactive, PINK1 modulator 3% and BRCA1 expr up 6.3µM*.
For COc1ccccc1C1CN(CCNC(=O)c2cscn2)Cc2ccccc2O1 (centres undefined) the results were PINK1 modulator 0%.
Screening O=C(COc1ccccc1[N+](=O)[O-])Nc1ccc2c(c1)OCO2 returned TCR act 7%, pAkt inh inactive, PINK1 modulator 0% and BRCA1 expr up 10µM*.
For C/C(=N/NC(=O)c1ccco1)c1ccc(NC(=O)c2ccc(F)cc2)cc1 the results were TCR act 0%[46.1 µM], pAkt inh inactive, PINK1 modulator 19% and BRCA1 expr up 7.1µM*.
Screening N#Cc1c(-c2ccc(Cl)cc2)n(O)c2ccccc12 returned TCR act -5%, pAkt inh inactive, PINK1 modulator 35µM* and BRCA1 expr up -71%.
CCCn1c(NC(=O)c2ccc(Br)cc2)nc2ccccc21 was read as TCR act -1%, pAkt inh -87%*, PINK1 modulator 18%[38.3 µM] and BRCA1 expr up -53%.
O=C(c1cc(-c2cccc(Cl)c2)on1)N1CCCCCC1 was read as TCR act -4%, pAkt inh inactive, PINK1 modulator 2% and BRCA1 expr up 13µM*.
CC(C)(C)c1ccc(S(=O)(=O)N[C@H]2CC[C@@H](n3cc(C(=O)N4CCCC4)nn3)CC2)cc1 was read as PINK1 modulator 0%.
CC(=O)c1cccc(OCc2cc(C(=O)N(C)CCc3ccccn3)no2)c1 was read as TCR act 2%, pAkt inh inactive, PINK1 modulator 0% and BRCA1 expr up 17%.
Screening Cc1nn(-c2ccc(Cl)cc2)c(=O)c2ccccc12 returned TCR act -14%, pAkt inh inactive, PINK1 modulator 0% and BRCA1 expr up 54%.
Cc1cc(-c2ccc(C(=O)O)s2)cnc1N was read as TCR act -1%, pAkt inh inactive, PINK1 modulator 1% and BRCA1 expr up 7.1µM*.
`CCc1ccc(NC(=O)c2ccc3nc(N)sc3c2)cc1` gave TCR act 2%, pAkt inh inactive, PINK1 modulator 7% and BRCA1 expr up 11µM*.
Screening COc1cc(OC)cc(C(=O)Nc2nc3ccc(S(C)(=O)=O)cc3s2)c1 returned TCR act 6%, pAkt inh inactive, PINK1 modulator 6% and BRCA1 expr up 5.6µM*.
Screening Cc1nc(C)c(C(=O)N2CCc3c(cnc(C)c3CNC(=O)c3cncs3)C2)s1 returned PINK1 modulator 0%.

Bioassay records as filed in PubChem.
